Screening results as filed in PubChem.
Compounds with a hit are over-represented: about 4.1% of the library has one in this group of screens.
FBA Mtb inh: inhibits M. tuberculosis FBA enzyme; 360,000 tested, 2.3% active; inhibition, % at 1 µM; P9WQA3; AID 588726; purified M. tuberculosis FBA, fluorescence read-out;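 further: 0% = vehicle and 100% = reference inhibitor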
RecA intein inh: blocks M. tuberculosis RecA intein splicing; P9WHJ3; cell-free RecA intein splicing, fluorescence; inhibition, % (test concentration not listed); 290,000 tested, 0.75% active; in the data active means inhibition above about 30%;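 further: 0% = vehicle wells and 100% = reference inhibitor control wells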
Target sequence (P9WHJ3 whole entry, looked up): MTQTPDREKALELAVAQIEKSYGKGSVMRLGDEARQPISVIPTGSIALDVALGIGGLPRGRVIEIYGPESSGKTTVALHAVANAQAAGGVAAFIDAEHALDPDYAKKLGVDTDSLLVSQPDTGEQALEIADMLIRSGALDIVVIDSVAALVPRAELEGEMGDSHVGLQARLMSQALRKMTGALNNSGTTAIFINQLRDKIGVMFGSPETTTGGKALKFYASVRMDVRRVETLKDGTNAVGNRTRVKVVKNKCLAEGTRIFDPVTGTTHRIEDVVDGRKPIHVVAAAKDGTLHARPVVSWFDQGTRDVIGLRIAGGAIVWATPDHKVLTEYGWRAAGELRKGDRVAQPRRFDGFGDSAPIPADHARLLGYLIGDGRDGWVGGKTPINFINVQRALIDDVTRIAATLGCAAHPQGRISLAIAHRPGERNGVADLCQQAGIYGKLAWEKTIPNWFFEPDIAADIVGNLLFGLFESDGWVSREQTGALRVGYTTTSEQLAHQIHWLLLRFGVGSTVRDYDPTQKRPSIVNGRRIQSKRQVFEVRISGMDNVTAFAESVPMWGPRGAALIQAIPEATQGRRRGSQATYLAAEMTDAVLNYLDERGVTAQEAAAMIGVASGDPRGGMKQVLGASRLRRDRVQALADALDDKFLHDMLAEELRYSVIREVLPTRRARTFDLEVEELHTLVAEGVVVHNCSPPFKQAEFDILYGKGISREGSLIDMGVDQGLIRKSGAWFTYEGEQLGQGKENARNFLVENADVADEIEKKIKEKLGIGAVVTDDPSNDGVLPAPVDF
Rv3671c inh: Rv3671c (M. tuberculosis) protease inhibition; AID 2606; inhibition, % at 5.96 µM; 320,000 tested, 0.048% active; P9WHR9; in the data active means inhibition above about 38%;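 further: extracellular domain of Rv3671c used as enzyme; 0% = enzyme with DMSO and 100% = no enzyme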
GDH-TPI counter-1: inhibits GDH-TPI coupling enzymes, artifact for Mtb FBA screen | GDH-TPI coupled enzyme counterscreen, NADH absorbance | inhibition, % at 4.8 µM | 360,000 tested, 1.2% active | AID 588335; in the data active means inhibition above about 30%;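 further: 0% = DMSO wells and 100% = wells lacking the enzyme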
UGM FP inh: blocks M. tuberculosis UGM enzyme; inhibition, % at 10 µM; purified UGM, fluorescence polarization probe displacement; P9WIQ1; 320,000 tested, 0.06% active; in the data active means inhibition above about 10%, passing the limit was not always enough
Vc quorum ag: induces V. cholerae light production without autoinducers; AID 588436; V. cholerae BH1578 lux reporter, luminescence, 6 h; activation, % at 18.7 µM; 350,000 tested, 0.16% active; in the data active means activation mostly above about 9.7%, no sharp cut-off
Mtb FBA inh conf: confirmation of M. tuberculosis fructose-bisphosphate aldolase inhibitors. shares compounds with FBA Mtb inh. purified M. tuberculosis FBA, fluorescence read-out. inhibition, % at 1 µM. 5,600 tested, 78% active;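 further: 0% = vehicle wells and 100% = reference inhibitor wells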
GDH-TPI counter-2: inhibits GDH-TPI coupling enzymes, flagging Mtb FBA hits; inhibition, % at 1 µM; 5,600 tested, 81% active; shares compounds with FBA Mtb inh; GDH-TPI coupled enzyme counterscreen, fluorescence; in the data active means inhibition above about 10%
GDH-TPI DR: inhibits GDH-TPI coupling enzymes in dose response. shares compounds with FBA Mtb inh. GDH-TPI coupled enzyme assay, fluorescence, artifact counterscreen. IC50, µM. 170 tested, 79% active. AID 652145; call rule not given here
Numbers without * were called inactive. Unless noted, no stated cut-off is given here; in the data, active means inhibition above about 27%; inactive means the rest.

Results for CCOC(=O)N1CCN(C(=O)c2ccc3nc4ccsc4c(=O)n3c2)CC1 ?
FBA Mtb inh: 29*; RecA intein inh: -2; Rv3671c inh: 0; GDH-TPI counter-1: 25; UGM FP inh: -2; Vc quorum ag: 0; Mtb FBA inh conf: 4; GDH-TPI counter-2: 7

Results for CC1=C(C(=O)Nc2ccccc2C(=O)NC2CCC(C)CC2)SCCO1 (stereo unspecified) ?
FBA Mtb inh: 37*; RecA intein inh: -1; Rv3671c inh: -2; GDH-TPI counter-1: -4; UGM FP inh: -2; Vc quorum ag: 0; Mtb FBA inh conf: 20; GDH-TPI counter-2: 17*

What do the screens show for `Cc1ccc(-c2csc(NC(=O)CN3CC(C)OC(C)C3)n2)cc1` (stereo unspecified)?
FBA Mtb inh: 42*; RecA intein inh: -1; Rv3671c inh: -4; GDH-TPI counter-1: -2; UGM FP inh: 0; Vc quorum ag: inactive; Mtb FBA inh conf: 88*; GDH-TPI counter-2: 67*

How did COc1cccc(CNC(=S)Nc2ccc3c(c2)c(=O)n(C)n3Cc2ccccc2)c1 do in these assays?
FBA Mtb inh: 56*; GDH-TPI counter-1: 6; Vc quorum ag: 0; Mtb FBA inh conf: 68*; GDH-TPI counter-2: 44*

Results for CCc1ccc(NC(=O)CSc2nc(C)cs2)cc1 ?
FBA Mtb inh: 0; GDH-TPI counter-1: 5; Vc quorum ag: -11

What do the screens show for `Cc1cc2c(c(=O)n1C)C(Cc1ccccc1)C(C#N)=C(N)O2` (stereo unspecified)?
FBA Mtb inh: 19; RecA intein inh: -27; Rv3671c inh: -9; GDH-TPI counter-1: -9; UGM FP inh: -2

What do the screens show for `Cn1cc(C(=O)N/N=C/c2cccc(O)c2)ccc1=O`?
FBA Mtb inh: -1; RecA intein inh: 0; Rv3671c inh: -8; GDH-TPI counter-1: 5; UGM FP inh: -2; Vc quorum ag: 0

What do the screens show for `COc1ccncc1-c1ccc(C2=CC(=O)CC(C)(C)C2=O)cc1`?
FBA Mtb inh: 1; GDH-TPI counter-1: 2; Vc quorum ag: 2

What do the screens show for `CCCCc1ccc(S(=O)(=O)NC(=O)C2(C)CCN2C(=O)CC2CC2)cc1` (stereo unspecified)?
FBA Mtb inh: 6; GDH-TPI counter-1: 8; Vc quorum ag: 0

Results for Cc1cc(C)c2cc(C#N)c(NCCCNC(=O)CCC(=O)O)nc2c1 ?
FBA Mtb inh: 42*; RecA intein inh: -49; Rv3671c inh: 6; GDH-TPI counter-1: 12; UGM FP inh: 5; Vc quorum ag: inactive; Mtb FBA inh conf: 44*; GDH-TPI counter-2: 36*

What do the screens show for `COc1ccc2c(c1OC)C(=O)N(c1ccccn1)C2`?
FBA Mtb inh: 45*; RecA intein inh: 1; Rv3671c inh: -10; GDH-TPI counter-1: 1; UGM FP inh: 0; Vc quorum ag: 0; Mtb FBA inh conf: 115*; GDH-TPI counter-2: 106*

What do the screens show for `N#C/C(=C(/O)COc1ccccc1)c1nc2ccccc2s1`?
FBA Mtb inh: 0; RecA intein inh: 2; Rv3671c inh: -8; GDH-TPI counter-1: 29; UGM FP inh: -1; Vc quorum ag: 0

What do the screens show for `Oc1ccc(Cl)cc1C=Nc1ccc2c3c(cccc13)CC2`?
FBA Mtb inh: 51*; RecA intein inh: 2; Rv3671c inh: -15; GDH-TPI counter-1: 17; Vc quorum ag: 0; Mtb FBA inh conf: 35*; GDH-TPI counter-2: 19*

Results for CCCC(=O)N(Cc1cc(=O)[nH]c2ccccc12)c1cccc(C)c1 ?
FBA Mtb inh: 4; RecA intein inh: 5; Rv3671c inh: -4; GDH-TPI counter-1: 1; UGM FP inh: 1; Vc quorum ag: inactive

What do the screens show for `O=C(CNC(=O)c1ccc(Br)o1)NNC(=O)c1n[nH]c(=O)c2ccccc12`?
FBA Mtb inh: -2; Rv3671c inh: -4; GDH-TPI counter-1: 7; UGM FP inh: -3; Vc quorum ag: inactive

How did Cc1cccc(CN2C(=O)/C(=C\c3ccc(C(=O)NCCCN4CCN(C)CC4)cc3)Oc3ccccc32)c1 do in these assays?
FBA Mtb inh: 81*; RecA intein inh: -80; Rv3671c inh: -75; GDH-TPI counter-1: 5; UGM FP inh: -1; Vc quorum ag: 0; Mtb FBA inh conf: 10; GDH-TPI counter-2: -3

How did COc1ccc(Nc2oc(-c3ccc(Cl)cc3)nc2C#N)cc1 do in these assays?
FBA Mtb inh: -2; RecA intein inh: -1; Rv3671c inh: -2; GDH-TPI counter-1: 28; UGM FP inh: -1; Vc quorum ag: inactive

Results for Cc1ccc2oc(-c3ccc(NC(=O)c4cccnc4)cc3)nc2c1 ?
FBA Mtb inh: -6; RecA intein inh: -1; Rv3671c inh: -25; GDH-TPI counter-1: 25; UGM FP inh: -1; Vc quorum ag: inactive

How did COc1ccc(NC(=O)COC(=O)c2ccc(S(=O)(=O)N3CC(C)CC(C)C3)cc2)cc1OC (stereo unspecified) do in these assays?
FBA Mtb inh: -1; GDH-TPI counter-1: 6; Vc quorum ag: 4

Results for COC(=O)c1sccc1NC(=O)CN(C)NS(=O)(=O)c1ccc(F)cc1 ?
FBA Mtb inh: 27*; RecA intein inh: -2; Rv3671c inh: 4; GDH-TPI counter-1: 6; UGM FP inh: 0; Vc quorum ag: -1; Mtb FBA inh conf: 95*; GDH-TPI counter-2: 72*

Results for CCCc1c(C(=O)N/N=C/C(C)=C/c2ccco2)nnn1-c1nonc1N ?
FBA Mtb inh: 2; RecA intein inh: -11; Rv3671c inh: -10; GDH-TPI counter-1: 26; UGM FP inh: -1; Vc quorum ag: inactive

What do the screens show for `N=C(N)n1c(N)nc2ccccc2c1=O`?
FBA Mtb inh: 59*; RecA intein inh: -2; Rv3671c inh: 4; GDH-TPI counter-1: 2; UGM FP inh: -1; Vc quorum ag: 0; Mtb FBA inh conf: 25; GDH-TPI counter-2: 11*

What do the screens show for `CCCCn1c(N)c(C(=O)NCCN2CCOCC2)c2nc3ccccc3nc21`?
FBA Mtb inh: 80*; RecA intein inh: -235; Rv3671c inh: 3; GDH-TPI counter-1: 11; UGM FP inh: -2; Vc quorum ag: -1; Mtb FBA inh conf: active; GDH-TPI counter-2: active

How did CSc1nnc(-c2sc(-c3ccccc3)nc2C)n1C do in these assays?
FBA Mtb inh: 54*; RecA intein inh: -5; Rv3671c inh: 1; GDH-TPI counter-1: 12; UGM FP inh: -2; Vc quorum ag: 0; Mtb FBA inh conf: 10; GDH-TPI counter-2: 6
